39 compounds from ChEMBL document CHEMBL3988442, “University of Dundee, Small-Polar-MMV Screening Library” (2021) can be followed below.

SMILES strings stand for the structures. Measured potencies and affinities stand elsewhere.

The target in the first assay is Protein translocase subunit SecA (Escherichia coli (strain K12)) (UniProt P10408). In words: Assay to Identify E. coli SecA ATPase Inhibitors. The class given is functional. Conditions: 30 µM. Details: scale not given: direction of the effect not stated beside the values.
Protein translocase subunit SecA (Escherichia coli (strain K12)), sequence (P10408 whole entry): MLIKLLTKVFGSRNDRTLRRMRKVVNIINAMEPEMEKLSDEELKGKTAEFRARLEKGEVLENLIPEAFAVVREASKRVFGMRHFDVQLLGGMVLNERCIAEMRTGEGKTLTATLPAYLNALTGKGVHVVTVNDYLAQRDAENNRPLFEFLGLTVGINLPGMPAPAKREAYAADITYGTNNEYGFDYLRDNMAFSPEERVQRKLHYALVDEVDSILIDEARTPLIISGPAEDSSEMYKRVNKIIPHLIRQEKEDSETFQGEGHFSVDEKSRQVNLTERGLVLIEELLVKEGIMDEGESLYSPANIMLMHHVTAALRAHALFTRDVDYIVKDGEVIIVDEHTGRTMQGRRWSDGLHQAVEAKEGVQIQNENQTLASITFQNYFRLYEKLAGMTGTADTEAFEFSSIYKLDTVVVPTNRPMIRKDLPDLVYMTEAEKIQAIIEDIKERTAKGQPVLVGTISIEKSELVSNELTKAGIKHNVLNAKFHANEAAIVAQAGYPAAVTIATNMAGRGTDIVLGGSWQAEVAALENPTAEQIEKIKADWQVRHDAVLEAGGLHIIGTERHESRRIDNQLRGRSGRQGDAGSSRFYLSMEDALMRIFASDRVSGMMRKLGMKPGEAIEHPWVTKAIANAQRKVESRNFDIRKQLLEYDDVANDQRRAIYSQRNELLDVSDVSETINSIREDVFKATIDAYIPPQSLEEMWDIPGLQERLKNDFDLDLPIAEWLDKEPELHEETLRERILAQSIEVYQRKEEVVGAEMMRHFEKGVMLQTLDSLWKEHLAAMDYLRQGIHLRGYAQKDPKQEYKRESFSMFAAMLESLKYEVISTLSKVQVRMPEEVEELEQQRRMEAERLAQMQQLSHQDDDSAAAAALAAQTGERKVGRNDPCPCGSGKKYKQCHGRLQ
As to `O=C(NCC1CC1)[C@@H]1CCO[C@@H]2CCN(Cc3ccco3)C[C@H]21`, the Percent Effect was -1.9%.
Regarding `CC(C)Nc1ncnc2c1CCN(C(=O)c1ccncc1F)CC2`, the Percent Effect was -4.14%.
For `Cc1nc[nH]c1CN1C[C@@H]2CC[C@H](C1)N(C(=O)CCNS(C)(=O)=O)C2`, the Percent Effect was -4.5%.
For `O=C(N[C@@H]1CN(c2ncccn2)C[C@@H]2CCCO[C@@H]21)c1cnccn1`, the Percent Effect was -0.31%.
For `CNc1cncc(C2CCCN2Cc2ccccn2)n1` (stereo not drawn), the Percent Effect was -2.75%.
On to `Fc1ccc2[nH]c(C3CCCN3CCc3ccccn3)nc2c1` (stereo not drawn), for which the Percent Effect was -0.354%.
`CS(=O)(=O)NCc1cn2c(n1)CN(C(=O)c1ccc[nH]1)CC2`: the Percent Effect was -5.06%.
With `O=C(CCNS(=O)(=O)c1ccccc1)NCc1ccoc1`, the Percent Effect is -5.05%.
Same read-out and setting: in the case of `O=C(NCc1ccc(-n2cncn2)nc1)c1ccoc1` it was -8.93%; in that of `Cn1ccnc1CN1CCC2(CC(=O)N(c3cccc(F)c3)C2)C1` (stereo not drawn), 1.4%; in that of `CC(C)c1nc2n(n1)CC(NCc1nc(-c3cccnc3)no1)CC2` (stereo not drawn), -3.79%.
Regarding `O=C(NCc1nnc2n1CCCC2)N1CCc2ccccc2C1`, the Percent Effect is -3.86%.
As to `Cc1oc(C)c(C(=O)N2CCCN(Cc3cscn3)CC2)c1C`, the Percent Effect was -6.32%.
For the compound `COc1c(CNC2CCN(C(=O)C3CC3)CC2)c(C(C)C)nn1C`, the Percent Effect was -4.71%.
`CN(C)C(=O)c1ccc(CNC(=O)NCCN(C)C2CCCC2)cc1`: the Percent Effect was -0.464%.
In the case of `CC(C(=O)N1CCCN(Cc2ccc(C#N)cc2)CC1)n1ccnc1` (stereo not drawn), the Percent Effect is -3.9%.
For `CCOc1ccccc1C(CC(=O)Nc1ccc(C)cn1)NC(C)=O` (stereo not drawn), the Percent Effect is -3.17%.
`CC(C)COC(C)C(=O)NCc1ccc(OC(C)C)nc1` (stereo not drawn): the Percent Effect is -1.41%.
Regarding `O=C(CNCCn1cccn1)NCC1(c2ccccc2)CC1`, the Percent Effect is -0.0759%.
For the compound `O=C(NC1CCC1)[C@@H]1C[C@@H]2CCN(Cc3cccs3)C[C@@H]2O1`, the Percent Effect is -2.68%.
Take `CN(C)CC1(O)CCN(S(=O)(=O)c2ccc(F)cc2)C1` (stereo not drawn): the Percent Effect is -4.76%.
Regarding `Cc1ncsc1-c1nnc(C2CCN(Cc3ccc(F)cc3)CC2)o1`, the Percent Effect is -0.551%.
Turning to `Cc1ncc(CN(C)CC2CCCN2c2cccnn2)s1` (stereo not drawn), the Percent Effect was -4.33%.
The same measure, in the same setting: next, `CN(C)CCn1c(=O)oc2ccc(NC(=O)CC(C)(C)C)cc21`: -5.92%; `O=C(NCC(O)c1ccccc1Cl)c1cccc(-n2cnnn2)c1` (stereo not drawn): -1.49%.
Same read-out and setting: in the case of `COCC(NC(=O)c1cnn(C)c1)c1cccc(C(F)(F)F)c1` (stereo not drawn) it was -8.86%; in that of `CC(C)c1nc(C2CCCN2Cc2ccno2)no1` (stereo not drawn), -2.76%.
For `CN1CCN(Cc2cscn2)CC(C(=O)N(C)C)C1` (stereo not drawn), the Percent Effect is -6.29%.
Still for that read-out and setting: in the case of `N#Cc1ccc(CN2CCN(C(=O)C3CCC3)[C@@H]3CS(=O)(=O)C[C@@H]32)cc1` it was -4.22%.
For `O=C(NC1CC1)[C@@H]1CCO[C@@H]2CCN(Cc3ccsc3)C[C@H]21`, the Percent Effect is -3.17%.
For the compound `COC1CCN(C(=O)c2c(Cl)c3ccccc3n2C)CC1`, the Percent Effect was -5.47%.
Same read-out and setting: next, `OC(CN1CCOCC1)c1ccc(OC(F)(F)F)cc1` (stereo not drawn): -5.02%; `CCOCCN1CCN(Cc2nc(C3CC3)no2)CC1CC` (stereo not drawn): -6.05%.
The same measure, in the same setting: next, `CCOC(CC)C(=O)NCCC(=O)N1CCN(c2ncccn2)CC1` (stereo not drawn): -2.66%; `CN(Cc1ccsc1)C(=O)c1cc2c([nH]c1=O)CCCC2=O`: -3.09%.
On to `CC(C)CCN1CN=C(NS(=O)(=O)c2ccc(F)cc2)NC1`, for which the Percent Effect is -1.41%.
Consider `COCCN1C[C@@H]2CCCO[C@@H]2[C@H](N(C)Cc2ccco2)C1`, for which the Percent Effect was -2.66%.
With `CN(Cc1cnn(C)c1)C(=O)NC1CCN(c2ncccn2)CC1`, the Percent Effect was -7.21%.
On to `Cc1nc(C2CCCN2CC(=O)N2CCCc3ccccc32)no1` (stereo not drawn), for which the Percent Effect is -2.99%.

The target of the next assay is T1, Ubiquitin-activating enzyme e1, putative (Leishmania donovani (strain BPK282A1)) (UniProt E9BSI1).
T1 sequence (whole entry): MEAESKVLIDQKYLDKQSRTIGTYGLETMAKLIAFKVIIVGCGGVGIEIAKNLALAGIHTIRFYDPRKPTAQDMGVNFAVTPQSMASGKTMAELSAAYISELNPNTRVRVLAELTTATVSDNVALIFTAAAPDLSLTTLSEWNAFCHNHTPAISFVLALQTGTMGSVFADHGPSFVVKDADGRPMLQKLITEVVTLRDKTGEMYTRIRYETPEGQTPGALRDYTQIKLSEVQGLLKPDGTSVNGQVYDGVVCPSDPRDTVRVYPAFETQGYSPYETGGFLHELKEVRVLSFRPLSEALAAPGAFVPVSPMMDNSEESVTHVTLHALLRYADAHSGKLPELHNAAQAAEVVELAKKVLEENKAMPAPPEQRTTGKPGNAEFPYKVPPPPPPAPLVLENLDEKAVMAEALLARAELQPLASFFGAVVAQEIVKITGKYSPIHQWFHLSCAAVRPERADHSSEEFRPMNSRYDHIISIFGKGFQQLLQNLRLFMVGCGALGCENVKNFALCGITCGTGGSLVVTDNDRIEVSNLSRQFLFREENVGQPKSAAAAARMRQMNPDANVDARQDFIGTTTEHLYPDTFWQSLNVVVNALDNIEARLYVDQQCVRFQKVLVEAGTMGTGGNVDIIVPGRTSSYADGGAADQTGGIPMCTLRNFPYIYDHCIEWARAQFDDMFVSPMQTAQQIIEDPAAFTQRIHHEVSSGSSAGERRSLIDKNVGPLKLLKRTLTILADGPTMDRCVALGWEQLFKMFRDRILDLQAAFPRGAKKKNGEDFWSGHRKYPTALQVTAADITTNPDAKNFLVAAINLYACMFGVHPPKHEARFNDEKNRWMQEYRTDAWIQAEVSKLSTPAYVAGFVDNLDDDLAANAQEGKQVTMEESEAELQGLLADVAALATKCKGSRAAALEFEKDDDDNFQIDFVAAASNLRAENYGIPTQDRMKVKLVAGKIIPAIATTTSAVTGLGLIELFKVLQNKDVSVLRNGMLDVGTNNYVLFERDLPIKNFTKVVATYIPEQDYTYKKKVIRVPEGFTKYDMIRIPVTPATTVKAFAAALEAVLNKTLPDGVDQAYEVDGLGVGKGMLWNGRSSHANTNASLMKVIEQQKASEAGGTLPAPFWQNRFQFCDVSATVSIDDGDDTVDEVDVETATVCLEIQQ
In words: Leishmania donovani Ubiquitin Activating Enzyme (LdE1). The class given is functional. Set-up: scale not given: direction of the effect not stated beside the values. Conditions: 30 µM.
With `O=C(NCC1CC1)[C@@H]1CCO[C@@H]2CCN(Cc3ccco3)C[C@H]21`, the Percent Effect is -2.67%.
With `CC(C)Nc1ncnc2c1CCN(C(=O)c1ccncc1F)CC2`, the Percent Effect stood at 8.11%.
For the compound `Cc1nc[nH]c1CN1C[C@@H]2CC[C@H](C1)N(C(=O)CCNS(C)(=O)=O)C2`, the Percent Effect is -1.39%.
With `O=C(N[C@@H]1CN(c2ncccn2)C[C@@H]2CCCO[C@@H]21)c1cnccn1`, the Percent Effect is 8%.
Take `CNc1cncc(C2CCCN2Cc2ccccn2)n1` (stereo not drawn): the Percent Effect was -4.05%.
In the case of `Fc1ccc2[nH]c(C3CCCN3CCc3ccccn3)nc2c1` (stereo not drawn), the Percent Effect came out at 8.22%.
As to `CS(=O)(=O)NCc1cn2c(n1)CN(C(=O)c1ccc[nH]1)CC2`, the Percent Effect stood at 10.7%.
In the case of `O=C(CCNS(=O)(=O)c1ccccc1)NCc1ccoc1`, the Percent Effect was 5.33%.
On the same count and under the same terms, next, `O=C(NCc1ccc(-n2cncn2)nc1)c1ccoc1`: 0%; `Cn1ccnc1CN1CCC2(CC(=O)N(c3cccc(F)c3)C2)C1` (stereo not drawn): 10.4%; `CC(C)c1nc2n(n1)CC(NCc1nc(-c3cccnc3)no1)CC2` (stereo not drawn): 2.6%.
On to `O=C(NCc1nnc2n1CCCC2)N1CCc2ccccc2C1`, for which the Percent Effect was found to be 11.4%.
Still for that read-out and setting: next, `Cc1oc(C)c(C(=O)N2CCCN(Cc3cscn3)CC2)c1C`: 7.79%; `COc1c(CNC2CCN(C(=O)C3CC3)CC2)c(C(C)C)nn1C`: 21.1%.
With `CN(C)C(=O)c1ccc(CNC(=O)NCCN(C)C2CCCC2)cc1`, the Percent Effect was found to be 16.2%.
Turning to `CC(C(=O)N1CCCN(Cc2ccc(C#N)cc2)CC1)n1ccnc1` (stereo not drawn), the Percent Effect came to 15.8%.
Turning to `CCOc1ccccc1C(CC(=O)Nc1ccc(C)cn1)NC(C)=O` (stereo not drawn), the Percent Effect stood at 10.5%.
On to `CC(C)COC(C)C(=O)NCc1ccc(OC(C)C)nc1` (stereo not drawn), for which the Percent Effect is 15.6%.
`O=C(CNCCn1cccn1)NCC1(c2ccccc2)CC1`: the Percent Effect is -2.6%.
On the same count and under the same terms, next, `O=C(NC1CCC1)[C@@H]1C[C@@H]2CCN(Cc3cccs3)C[C@@H]2O1`: -2.67%.
The same measure, in the same setting: in the case of `CN(C)CC1(O)CCN(S(=O)(=O)c2ccc(F)cc2)C1` (stereo not drawn) it was 20.3%; in that of `Cc1ncsc1-c1nnc(C2CCN(Cc3ccc(F)cc3)CC2)o1`, -4.05%.
For `Cc1ncc(CN(C)CC2CCCN2c2cccnn2)s1` (stereo not drawn), the Percent Effect was 1.27%.
On the same count and under the same terms, next, `CN(C)CCn1c(=O)oc2ccc(NC(=O)CC(C)(C)C)cc21`: 16%; `O=C(NCC(O)c1ccccc1Cl)c1cccc(-n2cnnn2)c1` (stereo not drawn): 11%.
With `COCC(NC(=O)c1cnn(C)c1)c1cccc(C(F)(F)F)c1` (stereo not drawn), the Percent Effect stood at 0%.
`CC(C)c1nc(C2CCCN2Cc2ccno2)no1` (stereo not drawn): the Percent Effect was -2.6%.
In the case of `CN1CCN(Cc2cscn2)CC(C(=O)N(C)C)C1` (stereo not drawn), the Percent Effect was determined as 18.7%.
For `N#Cc1ccc(CN2CCN(C(=O)C3CCC3)[C@@H]3CS(=O)(=O)C[C@@H]32)cc1`, the Percent Effect is 5.2%.
In the case of `O=C(NC1CC1)[C@@H]1CCO[C@@H]2CCN(Cc3ccsc3)C[C@H]21`, the Percent Effect is -8.11%.
On the same count and under the same terms, in the case of `COC1CCN(C(=O)c2c(Cl)c3ccccc3n2C)CC1` it was 5.33%; in that of `OC(CN1CCOCC1)c1ccc(OC(F)(F)F)cc1` (stereo not drawn), 2.7%.
For `CCOCCN1CCN(Cc2nc(C3CC3)no2)CC1CC` (stereo not drawn), the Percent Effect turned out to be 5.48%.
For `CCOC(CC)C(=O)NCCC(=O)N1CCN(c2ncccn2)CC1` (stereo not drawn), the Percent Effect came to 2.63%.
Regarding `CN(Cc1ccsc1)C(=O)c1cc2c([nH]c1=O)CCCC2=O`, the Percent Effect was determined as 13.5%.
The same measure, in the same setting: in the case of `CC(C)CCN1CN=C(NS(=O)(=O)c2ccc(F)cc2)NC1` it was 6.67%; in that of `COCCN1C[C@@H]2CCCO[C@@H]2[C@H](N(C)Cc2ccco2)C1`, 10.7%; in that of `CN(Cc1cnn(C)c1)C(=O)NC1CCN(c2ncccn2)CC1`, 13%.
Regarding `Cc1nc(C2CCCN2CC(=O)N2CCCc3ccccc32)no1` (stereo not drawn), the Percent Effect is -13.2%.
